{"source": "PubChem BioAssay AID602248", "about": "(The Scripps Research Institute Molecular Screening Center, 2012)", "note": "The campaign covered roughly 360,000 compounds. About 1,700 (0.47%) were called active. The sample as a whole holds a higher share of actives than the screen did. A number with no mark means an inactive call. Cut-off read from the data, not from the text of the source: active = activation above about 15%; inactive = the rest."}
{"test": "counter-screen for M1 agonists: effect in parental CHO-K1 cells (AID 602248);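 note: untransfected CHO-K1 host cells lacking M1 receptor as counterscreen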", "conditions": "Fluo-8 calcium fluorescence, at 3 µM, active compounds read high, scaled to maximal ATP response, vehicle zero"}
{"smiles": "CCn1nnnc1SCC(=O)Nc1ccc(N(C)C)cc1", "activation": "0.31%"}
{"smiles": "CCCC(C)C(=O)Nc1ccc(NC(C)=O)cc1", "note": "(stereo not drawn)", "activation": "-0.01%"}
{"smiles": "O=C(/C=C/c1c(F)cccc1Cl)Nc1nn[nH]n1", "activation": "22% (active)"}
{"smiles": "OC(CNCCc1ccc(Cl)cc1Cl)COc1ccccc1", "note": "(stereo not drawn)", "activation": "16.2% (active)"}
{"smiles": "Cc1ccc(C)c(S(=O)(=O)N2CCN(CC(=O)Nc3ccc([N+](=O)[O-])cc3)CC2)c1", "activation": "6.2%"}
{"smiles": "Cc1ccc(/C=C(\\C#N)C(=O)Nc2cccc3ncccc23)o1", "activation": "2.57%"}
{"smiles": "COc1ccc(OCC(O)CNC(=O)Nc2ccc(Cl)cc2)cc1", "note": "(stereo not drawn)", "activation": "1.9%"}
{"smiles": "COc1cc(OC)c(S(=O)(=O)Nc2ccccc2C(=O)O)cc1S(=O)(=O)Nc1ccccc1C(=O)O", "activation": "15.1% (active)"}
{"smiles": "N#Cc1c(-c2ccc(F)cc2)cc(C2CC2)nc1SCC(=O)c1cccs1", "activation": "0.07%"}
{"smiles": "CCSc1nsc(NC(=O)Nc2cccc(C(C)=O)c2)n1", "activation": "16.5% (active)"}
{"smiles": "CC1CCC(NC(=O)CN(C)S(=O)(=O)c2ccc3c(c2)c(=O)n(C)c(=O)n3C)CC1", "note": "(stereo not drawn)", "activation": "15.6% (active)"}
{"smiles": "c1ccc2c(c1)nnn2-c1ccncc1", "activation": "0.33%"}
{"smiles": "CC(C)NC(=O)c1ccc(Sc2ccccc2)c([N+](=O)[O-])c1", "activation": "-0.3%"}
{"smiles": "COc1ccc(C)cc1NC(=O)C(OC(=O)c1cccc(S(=O)(=O)N(C)c2ccccc2)c1)c1ccccc1", "note": "(stereo not drawn)", "activation": "-0.35%"}
{"smiles": "Cn1c(SCC(=O)N2CCOCC2)nnc1-c1ccc2ncccc2c1", "activation": "0.63%"}
{"smiles": "CCOC(=O)N1C(=O)C[C@](Sc2ccc(C)cc2)(C(=O)OC)[C@H]1c1ccccc1", "activation": "1.19%"}
{"smiles": "CC(C)CC(=O)NC(=S)Nc1ccc(F)cc1F", "activation": "1.3%"}
{"smiles": "Cc1cccc(NC(=O)N2CCCCCC2)c1C", "activation": "0.19%"}
{"smiles": "O=C(c1c(Cl)cccc1Cl)N1CCN(c2cccc3[nH]ccc23)CC1", "activation": "2.17%"}
{"smiles": "COc1ccc(Nc2ncnc3sc(-c4ccccc4)cc23)c(OC)c1", "activation": "17.4% (active)"}
{"smiles": "CC(=O)NC(=S)Nc1ccc(NC(=S)NC(=O)c2ccc([N+](=O)[O-])cc2)cc1", "activation": "24.5% (active)"}
{"smiles": "CC12CCC(=O)N1C(C(=O)Nc1ccc(F)c(F)c1F)CS2", "note": "(stereo not drawn)", "activation": "1.59%"}
{"smiles": "O=S1(=O)CCOC[C@H](CC2CCCCC2)N1Cc1ccc(F)cc1", "activation": "-0.24%"}
{"smiles": "N#C/C(=C/c1ccc(N2CCCCC2)o1)C(=O)NCCc1c[nH]c2ccccc12", "activation": "24.1% (active)"}
{"smiles": "CC(C)(C)S(=O)(=O)N1Cc2cc(CO)cc(CCO)c2[C@H]1CCO", "activation": "0.36%"}
{"smiles": "Nc1ccc2nc3c(=O)[nH]c(=S)[nH]c3nc2c1", "activation": "21.2% (active)"}
{"smiles": "CC/C(=N\\NC(=S)NC(C)C)c1ccc(OC(F)F)cc1", "activation": "0.04%"}
{"smiles": "CC1CCCCC12NC(=O)N(CC(=O)OCC(=O)NCc1ccc(F)cc1)C2=O", "note": "(stereo not drawn)", "activation": "0.23%"}
{"smiles": "CCCOc1cc(C)c(S(=O)(=O)n2nnc3ccccc32)cc1C", "activation": "0.16%"}
{"smiles": "O=C(CSc1ccc(-c2ccc(F)cc2)nn1)Nc1ccc2c(c1)OCCO2", "activation": "6.26%"}
{"smiles": "Cc1ccccc1NC(=S)NC(=O)Cc1ccc(Cl)cc1", "activation": "21.2% (active)"}
{"smiles": "CC(=O)c1ccccc1NC(=O)COC(=O)C1COc2ccccc2O1", "note": "(stereo not drawn)", "activation": "0.64%"}
{"smiles": "COc1ccc(CCNC(=O)CSc2nnc3ccc(-c4ccncc4)nn23)cc1", "activation": "0.28%"}
{"smiles": "COc1cccc(-c2ccc(C#N)c(SCC(=O)NCCc3ccc(Cl)cc3)n2)c1", "activation": "-0.1%"}
{"smiles": "CCc1nnc(NC(=O)CSc2nnnn2-c2cccc(C(C)=O)c2)s1", "activation": "-0.49%"}
{"smiles": "CS(=O)(=O)/C(C#N)=C/c1cccn1S(=O)(=O)c1ccc([N+](=O)[O-])cc1", "activation": "0.19%"}
{"smiles": "Cc1ccc2oc(=O)ccc2c1", "activation": "0.97%"}
{"smiles": "CCC(C)c1ccccc1N1CC(C(=O)N2CCN(S(=O)(=O)c3ccc(F)cc3)CC2)CC1=O", "note": "(stereo not drawn)", "activation": "1.26%"}
{"smiles": "CC/C(C)=N/Nc1nc2sc3c(c2c(=O)[nH]1)CC(C)(C)OC3", "activation": "0.65%"}
{"smiles": "Cc1nn(CC2CC2)c(=O)n1N(C)c1ncc(C(F)(F)F)cc1Cl", "activation": "1.05%"}
{"smiles": "O=C(COC(=O)c1ccc(Cl)nc1)NCc1ccc2c(c1)OCO2", "activation": "1.56%"}
{"smiles": "Cc1ccc(S(=O)(=O)N(C)CC(=O)NCC(c2ccc(F)cc2)N2CCOCC2)cc1", "note": "(stereo not drawn)", "activation": "0.75%"}
{"smiles": "CC(NC(=O)c1cccc2ccccc12)c1ccc2c(c1)CCCC2", "note": "(stereo not drawn)", "activation": "-0.03%"}
{"smiles": "COc1cc(NC(=O)c2ccc(CNc3c(N4CCCC4)c(=O)c3=O)cc2)cc(OC)c1OC", "activation": "0.42%"}
{"smiles": "N#Cc1c(-c2ccccc2)c(-c2ccccc2)n[nH]c1=O", "activation": "-0.04%"}
{"smiles": "N#CC1(Nc2ccc3c4c(cccc24)CC3)CCCCC1", "activation": "41% (active)"}
{"smiles": "CCSCc1nc(N)nc(NCCc2ccccc2)n1", "activation": "15.5% (active)"}
{"smiles": "Cc1nc(NC(CC(C)C)C(=O)O)c2nc(C)oc2n1", "note": "(stereo not drawn)", "activation": "-0.16%"}
{"smiles": "COc1ccc(C(C)NC(=O)C23CC4CC(CC(C4)C2)C3)cc1", "note": "(stereo not drawn)", "activation": "-0.13%"}
{"smiles": "COCCNc1ncnc2c1nc1n2CCCC1", "activation": "0.47%"}
{"smiles": "COc1ccc(C2(C)NC(=O)N(CC(=O)c3ccc4c(c3)OCO4)C2=O)cc1", "note": "(stereo not drawn)", "activation": "9.33%"}
{"smiles": "CC(=O)N1CCN(c2ccc(NCc3ccc(C(C)C)cc3)cc2)CC1", "activation": "-0.13%"}
{"smiles": "COc1ccc(CSc2nnnn2-c2ccc(O)cc2)cc1F", "activation": "7.29%"}
{"smiles": "Cc1ccc2c(=O)oc(N(C)C)nc2c1", "activation": "-0.31%"}
{"smiles": "Cc1ccc(NC(=O)COC(=O)CN2CCCCCC2=O)c(C)c1", "activation": "-0.27%"}
{"smiles": "O=C(CSc1nncn1-c1cccnc1)N1CCOCC1", "activation": "0.39%"}
{"smiles": "COCc1cc(C)nc2sc3c(=O)n(-c4cccc5ccccc45)nnc3c12", "activation": "0.44%"}
{"smiles": "C[C@@H](O)c1nc2ccccc2n1N", "activation": "6.47%"}
